# Assay results as given in publication PMC5540273 (PLoS ONE, 2017).
# System: ACVR2B
# Conditions: concentration: 1 μM, replicates: in singlicate; n = 1
# 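Also: KINOMEscan kinase panel screen.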
row,Structure (SMILES),%Inh
1,C[C@@H](Oc1cc(-n2cnc3cc(-c4ccnc(NCCS(C)(=O)=O)c4)ccc32)sc1C(N)=O)c1ccccc1Cl [GSK907232],3%
2,CN1CCN(Cc2cccc(-c3ccc4c(Nc5ccc(Oc6ccccc6)cc5)ccnc4c3)c2)CC1 [GW578342],0%
3,Cc1ccc(S(=O)(=O)Nc2ccc(Nc3nccc(Nc4cccc5[nH]ncc45)n3)cc2)cc1 [GSK581271],57%

# System: ACVRL1
# Conditions: concentration: 1 μM, replicates: in singlicate; n = 1
row,Structure (SMILES),%Inh
1,Cl.c1ccc(-c2ccc3c(Nc4ccc5[nH]ccc5c4)ccnc3c2)nc1 [GW440138],12%
2,Nc1n[nH]c2cnc(-c3ccccc3)cc12 [SB-642124],0%
3,CN(C)Cc1ccc(-c2ccc3c(Nc4ccc(Oc5ccccn5)cc4)ccnc3c2)o1 [GW567148],0%
4,CC(C)(C)c1ccc2nccc(Nc3cccc(O)c3)c2c1 [GW856795],0%
5,O=c1[nH]cc(-c2ccc(N3CCOCC3)cc2)c2sc(-c3cn[nH]c3)cc12 [GSK2276055],0%
6,O=C(Nc1n[nH]c2cc(-c3ccoc3)ccc12)C1CC1 [SB-738481],0%
7,CC(=O)N1CCN(c2ccc(Nc3nccc(-c4sc(C(C)C)nc4-c4cccc(NS(=O)(=O)c5cccc(Cl)c5)c4)n3)cn2)CC1 [GSK1660437],44%
8,COc1cc2c(cc1OCCN1CCNCC1)ncc1c3ccc(C#N)cc3[nH]c21,0%
9,CNC(=O)c1ccccc1Nc1nc(Nc2ccc(N3CCOCC3)cc2)ncc1Cl.Cl [GSK1576028],42%
10,Oc1cc(Nc2ccnc3cc(I)ccc23)ccc1F [GW552771],69%
11,COc1cccc(C2=C(Nc3ccc(Cl)c(C(=O)O)c3)C(=O)NC2=O)c1 [SB-390769],0%
12,O=C(Nc1cccc(-c2nn3ccccc3c2-c2ccnc(Nc3cccc(F)c3)n2)c1)c1c(F)ccc(F)c1Cl [GSK357952],18%
13,O=C(Nc1cccc(Oc2ccc3nc(NC(=O)C4CC4)cn3n2)c1)c1ccccc1C(F)(F)F,0%
14,CSc1cccc2c(-c3ccncn3)c(-c3ccc(F)cc3)nn12 [GW514786],0%
15,Cn1cc(-c2[nH]c3cc(NC(=O)[C@H](N)C4CCCCC4)cc4c3c2C=NNC4=O)cn1,0%
16,COc1ccc(CNC(=O)NC2CCN(c3ccnc(Nc4ccc(F)cc4)n3)CC2)cc1 [GSK1379788],0%

row,Structure (SMILES),%Inh
1,COc1cccc(NC(=O)NC2CCN(c3ccnc(Nc4cc(OC)c(OC)c(OC)c4)n3)C2)c1 (stereo not shown) [GSK1379763],0%
2,O=C(Nc1n[nH]c2nc(-c3ccc(O)cc3)ccc12)C1CC1 [SB-710363],1%
3,CN1CCN(CCCNc2nccc(-c3c(-c4ccc(F)cc4)nn4cc(C(F)(F)F)ccc34)n2)CC1 [GW621581],26%
4,c1ccc(-c2n[nH]cc2Nc2ccnc3ccccc23)nc1 [GW694077],0%
5,CCc1ccc(-c2ccc3c(c2)-c2c(cnn2C)S(=O)(=O)N3C)cc1,17%
6,NCCCC(NC(=O)c1cc(Br)c(-c2ccnc3[nH]ccc23)s1)c1ccccc1.O=C(O)C(F)(F)F.O=C(O)C(F)(F)F (stereo not shown) [GSK1287544],0%
7,Nc1ncc(-c2cccnc2)c2scc(-c3ccc4c(c3)CCN4C(=O)Cc3ccccc3)c12 [GSK683281],3%
8,Cl.c1ccc(-c2ccc3c(Nc4ccc5[nH]ncc5c4)ccnc3c2)nc1 [GW440137],19%
9,Cc1ccc(C)c(NC(=O)NC2CCN(c3ccnc(Nc4ccc(F)cc4)n3)C2)c1 (stereo not shown) [GSK1379720],0%
10,COc1cc(Nc2nccc(-c3c(-c4cccc(NC(=O)c5c(F)cccc5F)c4)nn4ccccc34)n2)cc(OC)c1OC [GSK323521],25%
11,Fc1ccc(-c2ncn(C3CCNCC3)c2-c2ccnc(Oc3ccc(-c4ccccc4)cc3)n2)cc1 [SB-245391],19%
12,COc1cc(Nc2ncc3c(C)nc(-c4cc5ccccc5[nH]4)n3n2)cc(OC)c1OC [GW869516],0%
13,Clc1ccc(-c2nn3ncccc3c2-c2ccnc(Nc3ccc4c(c3)OCCO4)n2)cc1 [GW829116],4%
14,c1ccc(-c2cnc3nccnn23)cc1 [AH20685],0%
15,O=C(Nc1ccccc1F)NC1CCN(c2ccnc(Nc3ccc(F)cc3)n2)CC1 [GSK1379800],0%
